Reference: PubChem BioAssay (NCATS)
Active and inactive are the calls of the source. The rule behind the calls is not given here.
Potency is the fitted concentration of half-maximal effect.

Each molecule was assayed on HIV-1 nucleocapsid protein NCp7 (binding to TG oligonucleotide) (assay: HIV Nucleocapsid (AID 346;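 note: potency is for inhibitors that block NC binding and lower polarization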)). Conditions: HIV-1 NC / fluorescein-TGTGTGTG probe, fluorescence polarization.
Method in brief: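 HIV-1 NC (100 nM) binding to fluorescein-labelled ssDNA TG4xF (10 nM) in Hepes pH 7.5, 250mM NaCl, 1uM ZnCl2, TCEP and 2-mercaptoethanol; compounds pin-transferred, 1 hr room temperature, fluorescence polarization read on CCD imager.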
With COc1cccc(-c2cncnc2N(C)Cc2ccco2)c1 the Potency was > 20 µM (inactive). For COc1ccccc1-c1cc(NCc2cccc(C)c2)ncn1, the Potency was > 20 µM (inactive). COCCn1c(=O)c(-c2cc(F)cc(F)c2)nc2cnc(N3CCN(C)CC3)nc21 was tested, and the Potency was > 20 µM (inactive). In the case of COc1ccc2[nH]cc(CCNc3ccnc(-c4ccccc4Cl)n3)c2c1, the Potency is reported as > 20 µM (inactive). For Cn1cc(-c2nc3cnc(N4CCNCC4)nc3n(C)c2=O)c2ccccc21, the Potency was > 20 µM (inactive). Fc1ccc(Nc2ccnc(-c3ccccc3C(F)(F)F)n2)cc1 was tested, and the Potency was > 20 µM (inactive). COc1cccc(Nc2ncc3ncc(=O)n(Cc4ccc(F)cc4)c3n2)c1 was tested, and the Potency was > 20 µM (inactive). CNc1ncncc1-c1ccccc1C(F)(F)F was tested, and the Potency was > 20 µM (inactive). With COc1ccc(-c2nc3cnc(N(C)C)nc3n(Cc3cccs3)c2=O)cc1 the Potency was > 20 µM (inactive). In the case of COc1ccccc1-c1ccc2ncnc(NCCNC(C)=O)c2c1, the Potency is reported as > 20 µM (inactive). c1ccc(CNc2nc(-c3cccnc3)nc3ccccc23)cc1 was tested, and the Potency was > 20 µM (inactive). In the case of CCNc1ncc2nc(C)c(=O)n(C3CC3)c2n1, the Potency is reported as > 20 µM (inactive). In the case of Fc1ccc(Nc2ncnc3ccc(-c4ccoc4)cc23)cc1, the Potency is reported as > 20 µM (inactive). For COc1ccc(NC(=O)N2CC3(CCN(C(=O)c4csnn4)CC3)C2)cc1, the Potency was > 20 µM (inactive). For N#Cc1ccc(CN2CCC3(CCNCC3)CC2)cc1, the Potency was > 20 µM (inactive). In the case of COC(=O)N1CCC2(CCN(Cc3ccc(C#N)cc3)CC2)CC1, the Potency is reported as > 20 µM (inactive). With COc1ccc(Oc2ncc3nc(C)c(=O)n(Cc4cccs4)c3n2)cc1 the Potency was > 20 µM (inactive). In the case of COCC(=O)N1CCC[C@@]2(CCN(Cc3cc(C(F)(F)F)cc(C(F)(F)F)c3)C2)C1, the Potency is reported as > 20 µM (inactive). With COc1ccc(C(=O)N2CCC[C@@]3(CCN(C(=O)Nc4cccc(C#N)c4)C3)C2)cc1 the Potency was > 20 µM (inactive). In the case of COc1cccc(-c2cc(NCc3ccccc3OC)ncn2)c1, the Potency is reported as > 20 µM (inactive). In the case of COc1ccc(Oc2ncc3ncc(=O)n(Cc4cccc(OC)c4)c3n2)cc1, the Potency is reported as > 20 µM (inactive). CN(C)c1ncc2nc(-c3cc(F)cc(F)c3)c(=O)n(Cc3cccs3)c2n1 was tested, and the Potency was > 4 µM (inactive). With CC(C)NC(=O)N1CC[C@@]2(CCCN(C(=O)c3cc(C(F)(F)F)cc(C(F)(F)F)c3)C2)C1 the Potency was > 20 µM (inactive). In the case of COc1ccc(Oc2ncc3nc(-c4cc(F)cc(F)c4)c(=O)n(C[C@H]4CCCO4)c3n2)cc1, the Potency is reported as > 20 µM (inactive). O=c1c(-c2cc(F)cc(F)c2)nc2cncnc2n1Cc1ccccc1Cl was tested, and the Potency was > 20 µM (inactive). With CN1CCN(c2ncc3nc(-c4ccccc4)c(=O)n(CCc4ccccc4)c3n2)CC1 the Potency was > 20 µM (inactive). Cc1nc2cnc(N(C)C)nc2n(CCc2ccccc2)c1=O was tested, and the Potency was > 20 µM (inactive). For CN(C)C(=O)c1ccc(-c2cncnc2NCCN2CCOCC2)cc1, the Potency was > 20 µM (inactive). COC(=O)N1CCC2(CCN(C(=O)Nc3cccc(C#N)c3)CC2)CC1 was tested, and the Potency was > 20 µM (inactive). In the case of COC(=O)N1CCC2(CCCN(Cc3cc(C(F)(F)F)cc(C(F)(F)F)c3)C2)CC1, the Potency is reported as > 20 µM (inactive). COCCNc1nc(-c2ccc(N(C)C)cc2)nc2ccccc12 was tested, and the Potency was > 20 µM (inactive). CS(=O)(=O)Nc1cccc(-c2nccc(NCc3cccs3)n2)c1 was tested, and the Potency was > 20 µM (inactive). With CNc1ncnc2ccc(-c3cccc(NS(C)(=O)=O)c3)cc12 the Potency was > 20 µM (inactive). In the case of COc1ccc(Oc2ncc3nc(-c4ccc(OC)cc4)c(=O)n(Cc4cccs4)c3n2)cc1, the Potency is reported as > 20 µM (inactive). Cn1c(=O)c(-c2ccc(Cl)cc2)nc2cnc(Oc3ccccc3)nc21 was tested, and the Potency was > 20 µM (inactive). With O=C(Oc1ccccc1)N1CCC[C@@]2(CCN(c3ncccn3)C2)C1 the Potency was > 20 µM (inactive). Cc1noc(C)c1C(=O)N1CCC2(CCN(Cc3ccncc3)CC2)CC1 was tested, and the Potency was > 20 µM (inactive). In the case of O=C(c1cnccn1)N1CCC[C@@]2(CCN(c3cccc(-c4ccccc4)c3)C2)C1, the Potency is reported as > 20 µM (inactive). For COc1cccc(Cn2c(=O)c(C)nc3cnc(OC)nc32)c1, the Potency was > 20 µM (inactive). With COc1cccc(Cn2c(=O)c(-c3ccccc3)nc3cnc(N4CCN(C)CC4)nc32)c1 the Potency was > 20 µM (inactive).
